This is a sample that favours compounds with a hit; in the whole collection about 18% have one here.
LDHA block – blocks human lactate dehydrogenase A | P00338 | purified LDHA, NADH/diaphorase-resazurin fluorescence; stronger effect = lower value | activity change, % (values are at about 110 or 230 µM) | 0.15% of 480,000 active; in the data active = activity change below about -30%; inconclusive = mostly about -25% to -30%;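 also: plate controls were DMSO wells for no effect and wells without enzyme for full effect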
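Resorufin fluorescence (ex540/em590), read at 0 and 20 min after diaphorase/resazurin addition, reports the NADH left after a 5 min room-temperature reaction of 2 nM human LDH5 with 0.06 mM NADH and 0.2 mM pyruvate.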
RORgamma inh – blocks mouse ROR gamma transcriptional activity; Potency, µM (doses to about 53.6 µM), for the others: top-dose activity change, negative = inhibition, hits mostly inhibitors; 5.4% of 310,000 active; Drosophila S2 Gal4-RORgamma UAS-luciferase reporter, 20 h; AID 2551; P51450; also: potency is read from the fitted curve at half-maximal effect; nearly all actives have a fitted effect of over 60% in size
Target sequence (P51450 whole entry, looked up, the tested form may be a part): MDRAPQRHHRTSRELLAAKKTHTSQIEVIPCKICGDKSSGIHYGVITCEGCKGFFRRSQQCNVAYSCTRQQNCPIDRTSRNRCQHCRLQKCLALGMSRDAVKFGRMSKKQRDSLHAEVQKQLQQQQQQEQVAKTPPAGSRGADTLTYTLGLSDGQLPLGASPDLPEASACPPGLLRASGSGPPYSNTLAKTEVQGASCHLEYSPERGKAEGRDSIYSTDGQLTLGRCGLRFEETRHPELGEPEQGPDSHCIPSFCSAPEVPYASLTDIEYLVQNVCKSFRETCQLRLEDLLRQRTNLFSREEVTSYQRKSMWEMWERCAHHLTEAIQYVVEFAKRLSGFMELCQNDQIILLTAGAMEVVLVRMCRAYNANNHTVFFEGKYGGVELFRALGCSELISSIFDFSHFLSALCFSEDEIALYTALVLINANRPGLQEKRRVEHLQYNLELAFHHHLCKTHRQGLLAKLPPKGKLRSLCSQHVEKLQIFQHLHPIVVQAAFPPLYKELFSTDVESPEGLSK
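Luciferase reporter read in Schneider cells carrying Gal4-RORγ (mouse) and UAS-Photinus luciferase; cells given compound 1 h before 700 uM copper sulfate induction, then incubated 20 h at ambient temperature.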
Gal4-VP16 FLuc – inhibits Gal4-VP16 luciferase reporter, ROR gamma counter-screen. Drosophila S2 Gal4-VP16 UAS-luciferase, luminescence, 20 h. Potency, µM (titrated, usually from 53.6 µM), inactives show top-dose activity, negative = inhibition, actives largely listed as inhibitors. 3.5% of 310,000 active. AID 2546;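 also: Gal4-VP16 expression switched on by copper sulfate through the metallothionein promoter; potency is read from the fitted curve at half-maximal effect; nearly all actives have a fitted effect of over 50% in size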
IL-1B inflam inh – inhibitors of inflammasome signaling (IL-1 beta secretion) | THP-1 LPS/ATP IL-1B secretion, AlphaLISA, 16 h; stronger effect = lower value | activity change, % at 57.5 µM | 4.7% of 360,000 active | AID 743279; in the data active = activity change below about -50%; inconclusive = mostly about -30% to -49%
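THP-1 cells pretreated 1 hr with compounds (up to 57.5 uM final), then stimulated with LPS (250 ng/mL final) plus ATP (1.25 mM final); secreted IL-1B measured by AlphaLISA after 16 hr, decreased signal indicating inhibition.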
DT40 TDP1 CPT – DT40-hTDP1 cell growth loss with CPT | AID 686979 | 12% of 420,000 active | chicken DT40 Tdp1-/-;hTDP1 cells + 20 nM CPT, ATP luminescence, 48 h | Potency, µM (titrated, usually from 46.2 µM), without a hit: top-dose activity change, negative = growth inhibition, hits mostly inhibitors; also: potency is read from the fitted curve at half-maximal effect; nearly all actives have a fitted effect of over 55% in size
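Chicken DT40 Tdp1-/- cells complemented with human TDP1, 400 cells/well, exposed to compounds plus 20 nM camptothecin for at least 48 h at 37 C; viability read as ATP content by CellTiter-Glo luminescence.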
DT40 TDP1 no CPT – qHTS for Inhibitors of human tyrosyl-DNA phosphodiesterase 1 (TDP1): qHTS in cells in absence of CPT | DT40 Tdp1-/- hTDP1 cells, no CPT, ATP luminescence, 48 h | 15% of 420,000 active | Potency, µM (highest dose often 46.2 µM), without a hit: top-dose activity change, negative = growth inhibition, usual class: inhibitors; also: potency is read from the fitted curve at half-maximal effect; nearly all actives have a fitted effect of over 55% in size
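Compound effects on proliferation are scored in DT40 Tdp1-/-;hTDP1 cells in the absence of CPT. ATP levels (CellTiter-Glo luminescence) are recorded after a ≥48 hr, 37 °C incubation.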
* hit, by the source's call; ? = inconclusive; nt = no result given; [ ] = another dose, or the depositor's remark. Unless noted, calls follow the shape of the dose curve; as a rule, active = well fitted curve in the direction sought with a large enough effect; inconclusive = small, poorly fitted or top-dose-only effect, or another doubt; inactive = no such curve, though single readings can be large; an effect the other way counts as inactive or inconclusive. Unless noted, % is scaled to controls: 0 for no effect and ±100 for the full control effect.

SMILES	LDHA block	RORgamma inh	Gal4-VP16 FLuc	IL-1B inflam inh	DT40 TDP1 CPT	DT40 TDP1 no CPT
Cc1ccc(Cn2nnc3c(=O)[nH]c(C4CCN(S(=O)(=O)c5ccc(S(=O)(=O)NC6CC6)cc5)CC4)nc32)cc1	-4	36%	-2%	?	?	?
CN(C)c1ccc(CNC(=O)C2(C)Cc3c(-c4ccccc4)ccnc3O2)cc1 (stereo not drawn)	-2	nt	nt	?	?	?
CNc1ncnc2c1ncn2[C@H]1CN(C2CCCC2)C[C@@H](CO)O1	-12	nt	nt	-3	1.6µM*	-9%
O=C(c1ccc(S(=O)(=O)N2CCOCC2)cc1)N1CCOCC1	-1	24%	-6%	4	-15%	7%
S=c1[nH]nc(-c2cccnc2)n1/N=C/C=C/c1ccco1	9	-37%	-1%	21	-5%	11%
Cc1ccc(Cl)cc1NC(=O)c1oc2ccc(S(=O)(=O)N(C)C3CCCCC3)cc2c1C	-7	nt	nt	nt	21µM*	?
CCn1c(N2CCN(C(=O)/C=C/c3ccccc3)CC2)nc2ccccc21	-8	-2%	10%	-2	-20%	?
CC(C)(C)C1CCN2CCCC(c3ccc([N+](=O)[O-])cc3)(C1)C21OCCO1 (stereo not drawn)	4	nt	nt	26	21µM*	?
CCC1=C(c2ccc(C)cc2)S(=O)(=O)N=C1N1CCC(C(=O)NCCc2ccc(Cl)cc2)CC1	-1	nt	nt	nt	13µM*	10µM*
Cc1ccc(C2=C(O)C(=O)N(Cc3cccnc3)C2c2cccc(Cl)c2)cc1 (stereo not drawn)	7	nt	nt	nt	nt	nt
COc1ccc(C(=O)Nc2ccccc2C(=O)Nc2ccc(C(=O)O)cc2)cc1	-15	?	?	2	2%	-11%
Cc1ccc(CC#N)c(-c2c(CC#N)ccc(C)c2C)c1C	1	nt	nt	21	?	23µM*
COc1ccc(-c2nc3ccccc3s2)cc1	0	8.9µM*	?	34	-17%	-26%
Cc1ccccc1S(=O)(=O)N1CCN(c2ccc3c(c2)C2CC3CCN2C(=O)OCc2ccccc2)CC1 (stereo not drawn)	-13	nt	nt	1	?	16µM*
Cc1ccsc1/C=N/NC(=O)c1nnn(-c2nonc2N)c1-c1ccc2c(c1)OCO2	-5	10µM*	?	-52*	?	-18%
COc1ccc(OC)c(C2CC(=O)c3c([nH]c(C(=O)OCC4CCCCC4)c3C)C2)c1 (stereo not drawn)	-19	nt	nt	nt	21µM*	?
Nc1nnc(-c2cc3ccccc3oc2=O)s1	-1	24%[0.365 µM]	nt	-13	-22%	?
Cc1c(C(=O)N(Cc2ccc(N(C)C)cc2)CC2CCCO2)oc2ccccc12 (stereo not drawn)	1	6%	-4%	?	23µM*	23µM*
COc1ccc(-n2c(-c3ccc(F)cc3)cn3c4c(=O)[nH]c(=O)n(C)c4nc23)c(OC)c1	1	nt	nt	nt	nt	nt
CCN(CC)CC(=O)Nc1ccc(C)cc1C(=O)c1ccccc1	-7	-1%	-6%	5	-20%	?
O=C(/C(Br)=C\Nc1ccc(F)cc1)C(F)(F)F	10	nt	nt	nt	nt	nt
Cc1cccc(NC(=O)CSCC(=O)N2CCN(c3cccc(C(F)(F)F)c3)CC2)c1	0	nt	nt	28	?	?
COc1cc(C(C[N+](=O)[O-])c2c(N)n(C)c(=O)n(C)c2=O)ccc1O (stereo not drawn)	-8	14µM*	-86%	-2	6.5µM*	6.5µM*
CCc1ccc(C2=C(C)C(N3CCC(C(=O)Nc4ccc(OC)c(OC)c4)CC3)=NS2(=O)=O)cc1	0	nt	nt	nt	nt	nt
O=c1[nH]c(N2CCN(c3ccc(F)cc3)CC2)nc2c1CCC2	3	nt	nt	nt	nt	nt
SMILES	LDHA block	RORgamma inh	Gal4-VP16 FLuc	IL-1B inflam inh	DT40 TDP1 CPT	DT40 TDP1 no CPT
COc1cc(SC)ccc1C(=O)Oc1ccccc1C	-12	nt	nt	nt	nt	nt
Cc1ccc(N(CC(=O)NCCSCc2ccco2)S(=O)(=O)c2ccc(C)cc2)cc1	0	30%	5%	-2	-15%	?
COc1ccc(C(=O)Cn2c(Cl)nc3c2c(=O)n(C)c(=O)n3C)cc1	-12	16%	-10%	38	?	21µM*
Cc1ccc(/C=N/NC(=O)c2nnn(-c3nonc3N)c2C(C)C)s1	2	2.2µM*	7.1µM*	3	-12%	-22%
CC1(C)OC2OC(C(=O)Oc3ccc(Cl)cc3)C3OC(C)(C)OC3C2O1 (stereo not drawn)	-3	nt	nt	nt	nt	nt
CCCCCC(=O)N/N=C(\C)c1ccccn1	7	0.35µM*	0.56µM*	47	5.8µM*	5.8µM*
CCOc1ccc(-c2cc(=O)c3ccc(NC(=O)c4ccccc4Cl)cc3o2)cc1	1	nt	nt	nt	nt	nt
CCCCOc1ccc(C2(C)NC(=O)NC2=O)cc1 (stereo not drawn)	-9	2%	18%	11	?	18µM*
Oc1ccc(-c2csc(Nc3ncccn3)n2)c(O)c1	2	0%	-13%	-21	-14%	-14%
Cc1ccc(/C=N/N2CCN(C3c4ccccc4-c4ccccc43)CC2)s1	-7	11%	5%	17	-14%	?
CCc1cccc(C)c1Nc1c(-c2ccc(F)cc2)nc2sccn12	-5	nt	nt	nt	?	?
Cc1ccc(-c2nc3ccc(C)cn3c2CC2CCCCC2)cc1	12	nt	nt	18	?	16µM*
COc1cccc2cc(C(C)N(CCCN3CCOCC3)C(=S)Nc3ccccc3C)oc12 (stereo not drawn)	-6	?	2%	22	5%	?
CCc1cc(=O)oc2cc(OS(=O)(=O)c3cccc(C(F)(F)F)c3)ccc12	6	nt	nt	nt	nt	nt
COc1ccc(NC(=O)CSCC(=O)N2CCN(c3cccc(C(F)(F)F)c3)CC2)cc1	2	nt	nt	0	?	15µM*
NNc1nc(-c2ccccc2Cl)c2cc(Br)ccc2n1	-16	11µM*	?	15	21µM*	5.2µM*
CC(=O)c1c(C(F)(F)C(F)(F)F)n[nH]c1C	-1	nt	nt	nt	nt	nt
CN(C)c1ccc(/C=C/c2ccnc3ccc(N)cc23)cc1	1	nt	nt	nt	18µM*	?
CC(=O)Nc1nc2ccccc2n1Cc1ccccc1C	-5	2µM*	3.2µM*	?	9.2µM*	13µM*
CC(C)(Oc1ccc(Cl)cc1)C(=O)N1CCN(c2nccs2)CC1	6	nt	nt	nt	nt	nt
Cc1cc(C)c2oc(-c3cc(NC(=O)C(C)(C)C)ccc3O)nc2c1	2	nt	nt	nt	nt	nt
COc1ccc(C)cc1Nc1ncnc2c1c(-c1ccccc1)cn2-c1ccc(C)cc1	-3	nt	nt	nt	1%	-22%
CC1CCN(CC(O)COC2CCC(C(C)(C)C)CC2)CC1 (stereo not drawn)	-8	11%	-16%	?	23µM*	18µM*
